According to the supplement of paper PMC10849652:
Of roughly 7,900 targets only a part is listed; those with a hit were picked by preference. About 0.6% of all pairs of compound and target were hits.

How the values were obtained:
Assay in all cases: log2 fold change, soluble protein after heating vs DMSO (PISA); higher = thermal stabilisation; K562 cells, 10 uM, 30 min; active = over 0.2 and 3.5 SD of the protein, either way, in both replicates (recomputed)
bafetinib = compound: Cc1ccc(NC(=O)c2ccc(CN3CC[C@H](N(C)C)C3)c(C(F)(F)F)c2)cc1Nc1nccc(-c2cncnc2)n1 [bafetinib]
In short: (§1)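 Thermal stability values are relative to control samples and come from duplicates. They are expressed as log2 fold changes. For measurement, K562 cells (2×10^6 cells/mL) received 10 μM compound for 30 min, and aliquots were heated for 3 min over 48°C-58°C, pooled, and extracted at 4°C in PBS with 0.5% NP-40. Soluble protein, the supernatant after 21,000xg for 90 min, was quantified by TMTpro 16plex LC-MS/MS with equalised channel sums.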

[1] = compound: Cc1cccc(CC(=O)N2CCc3c2ccc(-c2cn(C)c4ncnc(N)c24)c3F)n1
In short: as §1

nilotinib = compound: Cc1cn(-c2cc(NC(=O)c3ccc(C)c(Nc4nccc(-c5cccnc5)n4)c3)cc(C(F)(F)F)c2)cn1 [nilotinib]
In short: as §1

[2] = compound: Cc1nc(Nc2n[nH]c3c2CN(C(=O)N[C@H](CN(C)C)c2ccccc2)C3(C)C)c2sccc2n1
In short: as §1

dasatinib = compound: Cc1nc(Nc2ncc(C(=O)Nc3c(C)cccc3Cl)s2)cc(N2CCN(CCO)CC2)n1 [dasatinib]
In short: as §1

[3] = compound: Cc1ncc(-c2ccnc(Nc3ccc(S(C)(=O)=O)cc3)n2)n1C(C)C
In short: as §1

[4] = compound: Cn1cc(-c2ccc3c(c2)CCN3C(=O)Cc2cccc(C(F)(F)F)c2)c2c(N)ncnc21
In short: as §1

[5] = compound: Cn1cc(-c2ccc3nnc(C(F)(F)c4ccc5ncccc5c4)n3n2)cn1
In short: as §1

tipifarnib = compound: Cn1cncc1[C@@](N)(c1ccc(Cl)cc1)c1ccc2c(c1)c(-c1cccc(Cl)c1)cc(=O)n2C [tipifarnib]
In short: as §1

mubritinib = compound: FC(F)(F)c1ccc(/C=C/c2nc(COc3ccc(CCCCn4ccnn4)cc3)co2)cc1 [mubritinib]
In short: as §1

[6] = compound: NC(=O)Nc1cc(-c2cccc(F)c2)sc1C(=O)N[C@H]1CCCNC1
In short: as §1

[7] = compound: NC(=O)c1cnc(N[C@@H]2CCCC[C@@H]2N)nc1Nc1cccc(-n2nccn2)c1
In short: as §1

[8] = compound: NC1(c2ccc(-c3nc4ccn5c(=O)[nH]nc5c4cc3-c3ccccc3)cc2)CCC1
In short: as §1

[9] = compound: NCC(=O)Nc1ccc(-n2nc(C(F)(F)F)cc2-c2ccc3c(ccc4ccccc43)c2)cc1
In short: as §1

entinostat = compound: Nc1ccccc1NC(=O)c1ccc(CNC(=O)OCc2cccnc2)cc1 [entinostat]
In short: as §1

vorinostat = compound: O=C(CCCCCCC(=O)Nc1ccccc1)NO [vorinostat]
In short: as §1

citarinostat = compound: O=C(CCCCCCNC(=O)c1cnc(N(c2ccccc2)c2ccccc2Cl)nc1)NO [citarinostat]
In short: as §1

silmitasertib = compound: O=C(O)c1ccc2c(c1)nc(Nc1cccc(Cl)c1)c1ccncc12 [silmitasertib]
In short: as §1

[10] = compound: O=C1NC(=O)C(c2cnc3ccccn23)=C1c1cn2c3c(cc(F)cc13)CN(C(=O)N1CCCCC1)CC2
In short: as §1

[11] = compound: c1cc(OCCN2CCCCC2)cc(-c2n[nH]c3ccc(-c4nnc[nH]4)cc23)c1
In short: as §1

Measured: log2 fold change

NFATC3 (UniProt Q12968)
Sequence of UniProt Q12968 (Q12968 whole entry, looked up): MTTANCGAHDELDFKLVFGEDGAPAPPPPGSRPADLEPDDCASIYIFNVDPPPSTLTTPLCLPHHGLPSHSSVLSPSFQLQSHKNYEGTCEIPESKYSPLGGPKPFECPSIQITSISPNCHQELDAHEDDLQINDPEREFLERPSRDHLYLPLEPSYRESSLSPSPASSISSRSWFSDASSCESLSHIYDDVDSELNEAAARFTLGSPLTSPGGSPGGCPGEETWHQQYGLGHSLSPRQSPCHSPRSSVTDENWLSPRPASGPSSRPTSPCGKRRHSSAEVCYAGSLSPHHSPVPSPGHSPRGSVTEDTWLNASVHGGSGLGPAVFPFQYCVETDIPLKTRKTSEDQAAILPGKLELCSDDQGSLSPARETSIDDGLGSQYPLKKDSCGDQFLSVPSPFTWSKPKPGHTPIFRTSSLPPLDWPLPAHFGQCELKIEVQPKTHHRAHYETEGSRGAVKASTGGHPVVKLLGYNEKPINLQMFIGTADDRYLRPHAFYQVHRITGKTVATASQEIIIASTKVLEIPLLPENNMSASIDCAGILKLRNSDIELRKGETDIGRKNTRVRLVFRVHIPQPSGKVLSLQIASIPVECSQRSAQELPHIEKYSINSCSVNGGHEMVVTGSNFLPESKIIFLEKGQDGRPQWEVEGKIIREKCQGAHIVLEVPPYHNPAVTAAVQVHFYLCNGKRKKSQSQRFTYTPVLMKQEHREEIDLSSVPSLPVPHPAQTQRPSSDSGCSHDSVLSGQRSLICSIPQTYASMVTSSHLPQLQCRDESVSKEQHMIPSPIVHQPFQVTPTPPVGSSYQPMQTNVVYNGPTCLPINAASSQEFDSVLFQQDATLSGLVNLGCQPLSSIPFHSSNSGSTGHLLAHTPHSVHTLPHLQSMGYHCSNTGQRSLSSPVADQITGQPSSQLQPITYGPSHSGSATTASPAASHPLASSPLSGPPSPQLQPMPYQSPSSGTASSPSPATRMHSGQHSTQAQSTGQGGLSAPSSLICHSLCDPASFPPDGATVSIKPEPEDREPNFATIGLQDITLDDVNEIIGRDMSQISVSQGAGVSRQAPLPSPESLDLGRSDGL
inactive: bafetinib 0.041 | [1] -0.064 | nilotinib -0.121 | [2] -0.316 | dasatinib -0.042 | [3] -0.3 | [4] -0.073 | [5] 0.191 | tipifarnib 0.01 | mubritinib -0.01 | [6] -0.15 | [7] -0.137 | [8] 0.034 | [9] 0.007 | entinostat 0.107 | vorinostat 0.045 | citarinostat -0.101 | silmitasertib 0.118 | [10] -0.267 | [11] -0.225

NMD3 (UniProt Q96D46)
Sequence of UniProt Q96D46 (Q96D46 whole entry, looked up): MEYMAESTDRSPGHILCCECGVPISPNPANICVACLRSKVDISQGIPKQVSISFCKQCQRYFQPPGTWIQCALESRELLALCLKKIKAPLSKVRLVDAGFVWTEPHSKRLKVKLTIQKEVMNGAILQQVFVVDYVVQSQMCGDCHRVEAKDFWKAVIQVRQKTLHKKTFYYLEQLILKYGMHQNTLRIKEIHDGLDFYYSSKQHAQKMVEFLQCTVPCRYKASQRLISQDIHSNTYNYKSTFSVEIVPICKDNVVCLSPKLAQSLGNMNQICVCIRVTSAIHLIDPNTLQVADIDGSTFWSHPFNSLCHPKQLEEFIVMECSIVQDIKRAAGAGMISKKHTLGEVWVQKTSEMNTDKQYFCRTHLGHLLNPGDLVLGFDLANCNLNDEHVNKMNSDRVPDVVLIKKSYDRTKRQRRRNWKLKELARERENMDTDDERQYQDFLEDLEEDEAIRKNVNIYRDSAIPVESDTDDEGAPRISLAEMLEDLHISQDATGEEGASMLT
active: [2] 0.316
inactive: bafetinib 0.071 | [1] 0.03 | nilotinib 0.025 | dasatinib 0.014 | [3] 0.123 | [4] 0.083 | [5] 0.028 | tipifarnib -0.107 | mubritinib 0.083 | [6] -0.159 | [7] -0.034 | [8] -0.098 | [9] -0.037 | entinostat -0.001 | vorinostat 0 | citarinostat 0.085 | silmitasertib -0.048 | [10] -0.071 | [11] -0.047

MKRN2 (UniProt Q9H000)
Sequence of UniProt Q9H000 (Q9H000 whole entry, looked up): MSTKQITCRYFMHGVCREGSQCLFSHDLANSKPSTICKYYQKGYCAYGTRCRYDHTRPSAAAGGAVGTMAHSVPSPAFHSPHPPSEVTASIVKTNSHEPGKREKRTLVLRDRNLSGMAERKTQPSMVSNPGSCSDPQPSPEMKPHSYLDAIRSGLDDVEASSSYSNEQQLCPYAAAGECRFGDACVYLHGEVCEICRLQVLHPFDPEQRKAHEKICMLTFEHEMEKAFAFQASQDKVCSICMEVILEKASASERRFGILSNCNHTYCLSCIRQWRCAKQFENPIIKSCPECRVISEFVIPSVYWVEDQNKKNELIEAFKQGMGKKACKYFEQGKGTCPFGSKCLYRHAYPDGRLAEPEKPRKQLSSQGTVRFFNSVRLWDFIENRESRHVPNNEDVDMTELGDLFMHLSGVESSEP
inactive: bafetinib 0.073 | [1] -0.194 | nilotinib -0.048 | [2] -0.062 | dasatinib -0.088 | [3] 0.066 | [4] -0.284 | [5] -0.099 | tipifarnib -0.01 | mubritinib -0.142 | [6] -0.007 | [7] 0 | [8] 0.094 | [9] -0.044 | entinostat 0.104 | vorinostat 0.228 | citarinostat 0.042 | silmitasertib 0.047 | [10] 0.052 | [11] -0.129

MRPS25 (UniProt P82663)
inactive: bafetinib 0.125 | [1] 0.158 | nilotinib -0.144 | [2] -0.043 | dasatinib -0.105 | [3] 0.044 | [4] 0.037 | [5] 0 | tipifarnib -0.077 | mubritinib 0.069 | [6] -0.031 | [7] 0.046 | [8] 0.04 | [9] 0.04 | entinostat 0.021 | vorinostat -0.036 | citarinostat 0.073 | silmitasertib -0.053 | [10] 0.062 | [11] -0.074

MNAT1 (UniProt P51948)
Sequence of UniProt P51948 (P51948 whole entry, looked up): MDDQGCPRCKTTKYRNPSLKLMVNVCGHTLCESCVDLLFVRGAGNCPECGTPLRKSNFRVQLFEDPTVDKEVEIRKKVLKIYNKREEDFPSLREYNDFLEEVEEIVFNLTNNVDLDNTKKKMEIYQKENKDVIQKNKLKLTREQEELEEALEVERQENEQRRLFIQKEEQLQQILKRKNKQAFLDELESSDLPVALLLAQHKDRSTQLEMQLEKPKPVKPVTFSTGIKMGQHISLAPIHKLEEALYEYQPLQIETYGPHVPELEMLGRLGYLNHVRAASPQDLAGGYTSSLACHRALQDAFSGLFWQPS
inactive: bafetinib -0.072 | [1] 0.011 | nilotinib -0.033 | [2] 0.023 | dasatinib -0.002 | [3] -0.031 | [4] 0.018 | [5] 0 | tipifarnib 0.025 | mubritinib 0.032 | [6] -0.055 | [7] -0.039 | [8] 0.005 | [9] -0.058 | entinostat -0.028 | vorinostat -0.003 | citarinostat 0.078 | silmitasertib -0.015 | [10] -0.047 | [11] -0.036

NDUFS7 (UniProt O75251)
Sequence of UniProt O75251 (O75251 whole entry, looked up): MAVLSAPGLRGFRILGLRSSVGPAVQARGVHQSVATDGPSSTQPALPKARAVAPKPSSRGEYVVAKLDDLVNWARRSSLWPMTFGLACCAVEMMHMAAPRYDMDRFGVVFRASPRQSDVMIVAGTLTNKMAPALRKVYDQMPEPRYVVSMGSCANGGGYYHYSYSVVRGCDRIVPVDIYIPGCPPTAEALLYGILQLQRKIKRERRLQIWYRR
inactive: bafetinib -0.047 | [1] 0.06 | nilotinib -0.03 | [2] 0.021 | dasatinib 0.01 | [3] -0.007 | [4] 0.034 | [5] 0.036 | tipifarnib -0.035 | mubritinib 0.095 | [6] -0.025 | [7] -0.079 | [8] -0.113 | [9] -0.057 | entinostat -0.011 | vorinostat 0.103 | citarinostat 0.013 | silmitasertib -0.003 | [10] -0.066 | [11] -0.027

NDUFS4 (UniProt O43181)
Sequence of UniProt O43181 (O43181 whole entry, looked up): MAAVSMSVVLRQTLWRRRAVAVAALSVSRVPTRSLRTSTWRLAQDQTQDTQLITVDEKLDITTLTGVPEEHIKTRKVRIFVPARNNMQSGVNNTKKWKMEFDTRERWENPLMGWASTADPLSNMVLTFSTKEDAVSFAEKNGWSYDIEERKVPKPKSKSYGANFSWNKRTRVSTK
inactive: bafetinib -0.083 | [1] 0.017 | nilotinib 0.039 | [2] 0.015 | dasatinib 0.087 | [3] -0.047 | [4] 0.025 | [5] -0.049 | tipifarnib 0.202 | mubritinib 0.058 | [6] -0.015 | [7] 0.026 | [8] 0.005 | [9] 0.053 | entinostat -0.095 | vorinostat -0.058 | citarinostat -0.069 | silmitasertib 0.03 | [10] 0.007 | [11] -0.039

MRPS22 (UniProt P82650)
inactive: bafetinib 0.233 | [1] 0.137 | nilotinib -0.21 | [2] 0.044 | dasatinib -0.024 | [3] 0.012 | [4] 0.003 | [5] 0.017 | tipifarnib -0.11 | mubritinib 0.15 | [6] -0.008 | [7] 0.031 | [8] -0.098 | [9] 0.006 | entinostat 0.027 | vorinostat 0.131 | citarinostat 0.035 | silmitasertib -0.071 | [10] -0.069 | [11] -0.006
